Growth data for 17 molecules are collected here from PubChem BioAssay (NCI).

Holding throughout (test): NCI-60 one-dose screen, 48 h (100 = growth as untreated, 0 = no growth, -100 = all killed)
What all share (conditions): 10 µM unless noted

The test system of experiment [1] is DU-145 prostate.
For experiment [2], the system named is K-562 leukemia.
Experiment [3] has as its system MALME-3M melanoma.
Experiment [4] concerns MDA-MB-231 breast.
The subject of experiment [5] is RXF 393 renal.
Experiment [6] has as its system SF-268 CNS.
The subject of experiment [7] is SF-295 CNS.
The subject of experiment [8] is SF-539 CNS.
Experiment [9] has as its system UACC-257 melanoma.
Experiment [10] deals with M14 melanoma.

The panel holds about 83,000 compounds, 20% with a hit somewhere; the sample as a whole holds those more often.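 Single-dose data. Exposure time 48 hours. Values below 10 considered active.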 A number with no mark means an inactive call. Active and inactive are the calls of the source.

Take `O=C(/C=C/c1cc(CN2CCOCC2)c(O)c2ncccc12)c1cc(CN2CCOCC2)c(O)c2ncccc12`: the growth is 26.9% in experiment [1]; 10.4% in experiment [2]; 38.9% in experiment [3]; 30.6% in experiment [4]; 35.3% in experiment [5]; 30.2% in experiment [6]. Also, the growth in [7] was 14.7%; in experiment [8] it was 15%; in experiment [9], -6.41% (active); in [10], 31.3%.

Consider `C=CC(=O)Nc1cccc(-c2nc(SC)nc(NCCc3ccc(OC)c(OC)c3)c2C#N)c1`, for which the growth in experiment [1] was 56.9%; in [2], 31.2%; in experiment [3], 54.8%; in experiment [4], 64.1%; in [5] it was 59.4%; in experiment [6] it was 61.9%. Further, the growth in [7] is 43%; in [8], 65.6%; in [9], 29.7%; in experiment [10], 26.9%.

For the molecule `O=C(COc1ccc(-c2nc3cc(Cl)c(Cl)cc3[nH]2)cc1)N=Nc1c(O)[nH]c2ccccc12`, the growth in experiment [1] was -20.7% (active); in [2], 10.8%; in experiment [3], -68.9% (active); in [4], -50.2% (active); in experiment [5], -5.96% (active); in experiment [6], -64.5% (active). In addition, the growth in experiment [7] is 5.99% (active); in [8], 41.4%; in experiment [9], 54.4%; in experiment [10], -22.1% (active).

Turning to `CC(C)(C)N1CCC1CN` (stereo not given), the growth in experiment [1] was 118%; in experiment [2] it was 135%; in experiment [3], 147%; in [4], 116%; in experiment [5], 155%; in experiment [6] it was 100%. For the same molecule, the growth is 115% in [7], 91.8% in experiment [8], -6.55% (active) in experiment [9] and 101% in [10].

With `c1csc(C2=NN3C(C2)c2ccccc2OC3c2ccncc2)c1` (stereo not given), the growth was 97% in experiment [1]; 99.2% in [2]; 86.9% in [3]; 89.1% in [4]; 105% in experiment [5]; 89.5% in experiment [6]. Further, the growth in experiment [7] is 96.1%; in experiment [8], 96.7%; in experiment [9] it was 96.5%; in [10], 105%.

As to `C=C(C)[C@@H]1CC[C@]2(C(=O)OC)CC[C@]3(C)[C@H](CC[C@@H]4[C@@]5(C)C/C(=C/c6cccc(I)c6)C(=O)C(C)(C)[C@@H]5CC[C@]43C)[C@@H]12`, the growth in experiment [1] is 113%; in experiment [2], 96.9%; in [3], 91.6%; in [4], 98.4%; in experiment [5], 88.1%; in experiment [6] it was 95.1%. The growth in [7] was 97.6%; in experiment [8] it was 91.7%; in [9] it was 107%; in [10], 103%.

Take `O=c1c2c3c(sc2nc(N/N=C/c2cn(-c4ccccc4)nc2-c2ccc(Cl)cc2)n1Cc1ccccc1)CCCC3`: the growth in experiment [1] is 116%; in [2], 3.49% (active); in experiment [3], 115%; in [4] it was 113%; in experiment [5], 118%; in experiment [6], 91.8%. Further, the growth is 62.2% in experiment [7], 95.9% in [8], 92% in experiment [9] and 98.1% in [10].

On to `C[n+]1ccccc1/C=C/c1ccc2cccc(O)c2n1`, for which the growth in [1] is 102%; in experiment [2], 102%; in experiment [3] it was 146%; in experiment [4], 93.3%; in experiment [5], 48.4%; in experiment [6] it was 97.1%. The growth was 109% in experiment [7], 109% in experiment [8], 97.5% in experiment [9] and 103% in experiment [10].

For `Cn1cc(-c2nonc2-c2cn(C)c3ccc(F)cc23)c2cc(F)ccc21`, the growth in experiment [1] was 81.1%; in experiment [2] it was 12.6%; in experiment [3], 49.5%; in experiment [4] it was 82.3%; in experiment [5], 46.7%; in [6] it was 71.3%. Further, the growth in experiment [7] was 56.4%; in experiment [8], 66.1%; in experiment [9] it was 71.7%; in experiment [10], 31.4%.

Consider `Cc1ccc(O)c(N2C(=NCc3ccco3)NS(=O)(=O)c3cnccc32)c1`, for which the growth is 118% in experiment [1]; 71.4% in experiment [2]; 107% in experiment [3]; 111% in experiment [4]; 57.9% in [5]; 100% in [6]. Besides, the growth in experiment [7] is 0.898% (active); in experiment [8], 97.9%; in experiment [9], 124%; in experiment [10], 98.4%.

Regarding `COc1cc(C2CC(=O)c3ccccc3N2)cc(OC)c1OC` (stereo not given), the growth in experiment [1] is 117%; in experiment [2], 97.6%; in experiment [3] it was 93.7%; in [4], 86.9%; in experiment [5], 102%; in experiment [6] it was 104%. Besides, the growth was 91.7% in experiment [7], 102% in experiment [8], 87.1% in [9] and 103% in experiment [10].

Take `CCCOc1ccc2nc(NC(=O)OC)[nH]c2c1`: the growth in experiment [1] is 0.47% (active); in [2], 16.1%; in experiment [3] it was 38%; in experiment [4] it was -1.41% (active); in experiment [5] it was 18.2%; in [6], 26.2%. In addition, the growth in experiment [7] is -5.89% (active); in [8], 7.37% (active); in [9], 47.3%; in experiment [10] it was 2.83% (active).

For `CCOc1cc2ncc(C#N)c(Nc3ccc(F)c(Cl)c3)c2cc1NC(=O)CC1CCSS1` (stereo not given), the growth was -81.5% (active) in [1]; -26.4% (active) in experiment [2]; -57.8% (active) in [3]; -66.4% (active) in [4]; -56.5% (active) in experiment [5]; -55.2% (active) in [6]. Besides, the growth is -36.8% (active) in [7], -12.6% (active) in [8], -53.6% (active) in experiment [9] and -66.8% (active) in experiment [10].

Take `COc1cccc(Nc2nc(SC)nc(-c3cccc([N+](=O)[O-])c3)c2C#N)c1`: the growth was 81.4% in experiment [1]; 85.4% in experiment [2]; 72.7% in experiment [3]; 65.8% in experiment [4]; 68.2% in experiment [5]; 88% in [6]. The growth in experiment [7] is 62.6%; in [8], 81.4%; in experiment [9], 88.5%; in experiment [10], 83.4%.

Regarding `Nc1n[nH]c2cc(F)c([C@@H]3Nc4ccc5[nH]ncc5c4[C@H]4C5CCC(C5)[C@@H]34)cc12` (stereo not given in full), the growth is -7.54% (active) in experiment [1]; 11.5% in experiment [2]; 73% in experiment [3]; 35.8% in experiment [4]; 54.2% in experiment [5]; 9.83% (active) in experiment [6]. The growth in experiment [7] is 6.25% (active); in experiment [8], -31% (active); in [9], 53.1%; in [10], -1.74% (active).

For `O=C(C(=O)c1ccc2c(c1)OCO2)c1ccc2c(c1)OCO2`, the growth is 111% in [1]; 108% in experiment [2]; 104% in [3]; 100% in [4]; 105% in experiment [5]; 99% in experiment [6]. For the same molecule, the growth in [7] is 120%; in experiment [8] it was 114%; in experiment [9], 87.8%; in experiment [10], 101%.

With `O=C(CCl)Oc1ccc(-c2ccccc2)c(Br)c1`, the growth in [1] is 104%; in [2], 103%; in [3], 107%; in experiment [4], 109%; in experiment [5] it was 106%; in experiment [6], 104%. The growth is 107% in [7], 99.4% in experiment [8], 106% in experiment [9] and 103% in experiment [10].
